# Laboratory results reported in PubChem BioAssay (EPA / NIEHS).
# Activity calls are given as the source filed them. The calls were made as follows: active = hit-call score of the fitted dose curve at least 0.9, where 1 is the maximum; inactive = score below 0.9. *1 amine or outer side, *2 acyl side, *3 side chain or, on linkers, in order; H or OH if unused. Where a SMILES comes first, the peptide text is derived from it. Bridges are numbered along the chain shown (N, C = ends). Roman numbers before positions name the chains, in order. [ ]: non-standard residue; d: D form. Actinocin(9to1) = Cc1c2oc3c(C)ccc(C(=O)[*:1])c3nc-2c(C(=O)[*:2])c(N)c1=O; NMeV = CN[C@H](C(=O)O)C(C)C; Sar = CNCC(=O)O
# Test system: SRY-box transcription factor 2 (SOX2) Protein Expression, Deisenroth Lab, SOX2 (gene 6657)
# Test: CCTE_Deisenroth_DEVTOX-GLR_legacy_Sox2: (Legacy) CCTE's DevTox GLR-Endo Assay Evaluation of SRY-box transcription factor 2 (SOX2) Protein Expression, Deisenroth Lab (AID 2284346)
# Procedure: CCTE_Deisenroth_DEVTOX-GLR_legacy assay is a cell-based, multiplex-readout assay that uses RUES2-GLR, a human pluripotent cell line, with measurements taken at 48 hours after chemical dosing in a 384-well microplateCCTE_Deisenroth_DEVTOX-GLR_legacy_Sox2 is one of 4 assay components calculated from the CCTE_Deisenroth_DEVTOX-GLR_legacy assay that measures an increase in the percentage of cells in an ectodermal or pluripotent state. It is designed to make measurements of inducible reporter a form of fluorescent protein induction as detected with optical fluorescence microscopy. Percentage Sox2+ cells are determined by calculating the number of Sox2+ cells divided by cell count. A cell is Sox2+ if the cell Sox2 mean intensity is 5x BMAD above the directed endoderm control median cell Sox2 mean. The assay endpoint was analyzed with bidirectional fitting with the 0.2% DMSO control median percent Sox2 in the CCTE_Deisenroth_DEVTOX-GLR_Endo assay subtracted.Data from the assay component CCTE_Deisenroth_DEVTOX-GLR_legacy_Sox2 was analyzed into 1 assay endpoint. This assay endpoint, CCTE_Deisenroth_DEVTOX-GLR_legacy_Sox2, was analyzed in the positive analysis fitting direction relative to DMSO as the negative control and baseline activity. Using a type of inducible reporter, gain-of-signal activity can be used to understand changes in gene expression. Furthermore, this assay endpoint can be referred to as a secondary readout, because this assay has produced multiple assay endpoints where this one serves as a measure of pluripotency or ectoderm differentiation. To generalize the intended target to other relatable targets, this assay endpoint is annotated to the transcription factor intended target family, where the subfamily is SRY-related HMG-box.
# All assay protocols are aligned to the DevTox GLR-Endo assay workflow. Cells are seeded into 384-well microplates for 24 hours prior to initiating differentiation in defined media for a total duration of 48 hours. A total of two chemical exposures are administered in 24-hour intervals during the 48-hour differentiation period. At the assay termination point, cells are fixed and stained with a fluorescent dye demarcating the nucleus. High-content imaging is used to acquire brightfield and fluorescent channel images across 5 fields per well. Cell identification and mean biomarker fluorescence intensities are calculated with image analysis software to determine the total cell counts for viability assessment and the biomarker expression frequency for each lineage-dependent assay. A typical experimental design tests a 10-point concentration series (1 nM - 200 uM) for 28 compounds in single technical replicate. Assay plate controls include non-differentiated pluripotent cells (baseline control), lineage-specific differentiated cells (differentiation control), and DMSO solvent exposed differentiated cells (solvent control). Experiments typically comprise a minimum of four experimental replicates (n=4).
Structure (SMILES),AC50,outcome
CC1=C(/C=C/C(C)=C/C=C/C(C)=C\C(=O)O)C(C)(C)CCC1,41.3 µM (active),
"Cc1c2oc3c(C)ccc(C(=O)N[C@@H]4C(=O)N[C@H](C(C)C)C(=O)N5CCC[C@H]5C(=O)N(C)CC(=O)N(C)[C@@H](C(C)C)C(=O)O[C@@H]4C)c3nc-2c(C(=O)N[C@@H]2C(=O)N[C@H](C(C)C)C(=O)N3CCC[C@H]3C(=O)N(C)CC(=O)N(C)[C@@H](C(C)C)C(=O)O[C@@H]2C)c(N)c1=O (I: T[dV]P[Sar][NMeV] / II: T[dV]P[Sar][NMeV]; ester I:1-I:C, II:1-II:C; linker I:N-II:N via Actinocin(9to1))",0.00231 µM (active),
COc1cc2ncnc(Nc3ccc(F)c(Cl)c3)c2cc1OCCCN1CCOCC1,5.86 µM (active),
O=C1Cc2cc(CCN3CCN(c4nsc5ccccc45)CC3)c(Cl)cc2N1,4.3 µM (active),
CNC(=O)c1cc(Oc2ccc(NC(=O)Nc3ccc(Cl)c(C(F)(F)F)c3)cc2)ccn1,1.5 µM (active),
CN1CCN2c3ccccc3Cc3ccccc3C2C1 (stereo not given),50.1 µM (active),
Nc1cccc2c1CN(C1CCC(=O)NC1=O)C2=O (stereo not given),,inactive
O=c1[nH]c(=O)n([C@H]2C[C@H](O)[C@@H](CO)O2)cc1Br,14.4 µM (active),
Cc1nc(Nc2ncc(C(=O)Nc3c(C)cccc3Cl)s2)cc(N2CCN(CCO)CC2)n1,151 µM (active),
COc1cc2c(Nc3ccc(Br)cc3F)ncnc2cc1OCC1CCN(C)CC1,7.85 µM (active),
CCN(CC)CCNC(=O)c1c(C)[nH]c(/C=C2\C(=O)Nc3ccc(F)cc32)c1C,0.621 µM (active),
Cc1nc2sccn2c(=O)c1CCN1CCC(=C(c2ccc(F)cc2)c2ccc(F)cc2)CC1,8.41 µM (active),
Cc1ccc(NC(=O)c2ccc(CN3CCN(C)CC3)cc2)cc1Nc1nccc(-c2cccnc2)n1,19.3 µM (active),
O=C(c1ccc(F)cc1)C1CCN(CCn2c(=O)[nH]c3ccccc3c2=O)CC1,9.92 µM (active),
CCCCCN=C(N)N/N=C/c1c[nH]c2ccc(OC)cc12,,inactive
